This note sets out measurements from PubChem BioAssay (NCATS).

Inconclusive results are not listed. Active and inactive are the calls of the source. Calls come from the whole dose curve; as a rule, active = well fitted inhibition curve with a large enough effect; inconclusive = small, poorly fitted or top-dose-only effect; inactive = flat fitted curve, though single readings scatter.

Holding throughout (test): qHTS profiling for inhibitors of Plasmodium falciparum proliferation (AID 504749); note: nearly all actives have a fitted effect of over 60% in size
Conditions in all cases: P. falciparum in erythrocytes, SYBR Green DNA, 72 h; series mostly up to 28.7 µM

Assay [1] deals with CP238. The procedure, abridged: (§1)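 Each compound contacts P. falciparum-infected red blood cells for 72 h at 37 C; lysis buffer (Tris, EDTA, saponin, Triton X, SYBR Green I) is added and fluorescence measured next morning; values normalized to controls.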
Assay [2] deals with CP247. The essentials:
as §1

Assay [3] has as its system CP250. The essentials:
as §1

The subject of assay [4] is CP252. The procedure, abridged:
as §1

In assay [5] the test system is CP256. The essentials: as §1
Assay [6] has as its system CP262. The essentials:
as §1

The test system of assay [7] is CP265. The procedure, abridged:
as §1

For assay [8], the system named is CP266. The essentials:
as §1

Assay [9] deals with CP237. The essentials:
as §1

Assay [10] deals with CP260. The essentials: as §1
Potency is the fitted concentration of half-maximal effect.

`CN1CCN(C2Cc3ccccc3Sc3ccc(Cl)cc32)CC1` (stereo not drawn): the Potency entry in assay [1], in [2], in [3], in assay [4], in [5] and in assay [6] was “inactive” in each case. Besides, the Potency result in assay [7] and in assay [8] was “inactive” throughout.

Take `CCN(CC)CCNC(C(=O)OCCC(C)C)c1ccccc1` (stereo not drawn): the Potency in [9] is 3.16 µM (active); in assay [7], 8.91 µM (active). The Potency result in [2], in assay [3], in [6] and in assay [8] was “inactive” in each case.

With `CC(C)(C)NCC(O)COc1ccc(NC(=O)NC2CCCCC2)cc1` (stereo not drawn), the Potency entry in assay [9], in assay [1], in assay [3], in assay [4], in assay [5] and in [10] was “inactive” each time. Besides, the Potency entry in [6], in assay [7] and in assay [8] was “inactive” throughout.

As to `CNCCCC1c2ccccc2C=Cc2ccccc21`, the Potency result in assay [9], in assay [2], in assay [3], in [4], in [10] and in [6] was “inactive” in each case. Moreover, in assay [8], the Potency entry was “inactive”.

In the case of `O=C(O)[C@@H]1CSCN1`, the Potency entry in assay [9], in [1], in assay [3], in assay [4], in [5] and in assay [10] was “inactive” in each case. Further, the Potency result in assay [6] and in [7] was “inactive” each time.

On to `CCOC(CN1CCN(CC(C)C(=O)c2ccccc2)CC1)c1ccccc1` (stereo not drawn), for which the Potency entry in assay [1], in assay [3], in assay [4], in assay [5], in assay [10] and in assay [6] was “inactive” throughout. Moreover, in [8], the Potency result is “inactive”.

For the molecule `Nc1ccc(S(=O)(=O)Nc2ccc(Cl)nn2)cc1`, the Potency entry in assay [9], in assay [10] and in assay [8] was “inactive” in each case.

For `c1ccc(CN(CC2=NCCN2)c2ccccc2)cc1`, the Potency entry in [2], in assay [4], in assay [5], in [6] and in assay [8] was “inactive” throughout.

For `CC(C)(C)C(=O)C(Oc1ccc(Cl)cc1)n1ccnc1` (stereo not drawn), in assay [9], the Potency was 7.08 µM (active). Also, the Potency result in assay [5], in [6] and in [8] was “inactive” throughout.

Take `COCCOC(=O)C1=C(C)NC(C)=C(C(=O)OC/C=C/c2ccccc2)C1c1cccc([N+](=O)[O-])c1` (stereo not drawn): the Potency result in assay [8] was “inactive”.
